High-throughput results deposited in PubChem BioAssay by National Center for Advancing Translational Sciences (NCATS).
A selection: hits, their analogues and other compounds. The true share with any hit is near 3.1%.
PMP22 txn: modulates PMP22 transcription in S16 Schwann cells | S16 Pmp22-F2sN Schwann cells, FLuc/NLuc coincidence luminescence, 24 h | 43,000 compounds, 2% hits | Potency, µM (doses to about 57.5 µM), without a hit: at the highest dose activity change, negative = inhibition, actives largely listed as inhibitors | AID 1508649; active means clear falling dose curves in both reporters; inconclusive means both reporters move, but less clearly or upward; inactive means either reporter flat; the % is the NLuc reporter signal; further: potency means the concentration at half of the fitted maximal effect; on the % scale 0 is the no-effect control and ±100 the full control effect
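Schwann cells carrying the coincidence reporter were exposed to library compounds for 24 h at 37C, then lysed and read for FLuc and, after quenching, NLuc luminescence on a CCD imager.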
pS6 MEF inh: mTORC1 pathway inhibition measured by phospho-rpS6 | Tsc2-/- p53-/- MEF, phospho-rpS6 immunofluorescence/PI, 24 h | Potency, µM (series often up to 38.3 µM), for the others: at the top dose activity change, negative = inhibition, most hits filed as inhibitors | 44,000 compounds, 0.78% hits;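 further: potency means the concentration at half of the fitted maximal effect; plate controls were DMSO for no effect and rapamycin for full effect; nearly all actives have a fitted effect of over 50% in size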
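Read-out: phospho-S6 Alexa-488 intensity over PI intensity per well, scored as % active cells using thresholds from rapamycin (7.5 nM) and DMSO controls. Tsc2-/-, p53-/- MEFs exposed to compound for 24 h; PI cell count recorded as viability.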
p53null 32C kill: selectivity test: cytotoxicity in p53 null cells, permissive temperature | H1299-neo p53 null cells, ATP luminescence, 24 h, 32C | AID 903 | 55,000 compounds, 0.62% hits | Potency, µM (titrated, usually from 46.1 µM), without a hit: at the highest dose activity change, negative = cytotoxicity, usual class: cytotoxic;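 further: potency means the concentration at half of the fitted maximal effect; 0% = DMSO only and -100% = full killing by 100 µM tamoxifen; nearly all actives have a fitted effect of over 55% in size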
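Cells lacking p53 (H1299-neo) are plated at 600 per well and allowed to settle overnight at 37C. Test compounds (up to 46 uM) are added and held 24 hours at 32C, then ATP is quantified by luminescence.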
p53null 39C kill: kills p53 null cells at the nonpermissive temperature; AID 904; Potency, µM (titrated, usually from 46.1 µM), without a hit: top-dose activity, negative = cell killing, actives largely listed as cytotoxic; H1299 p53-null (neo) cells, 39C, ATPlite viability, 24 h; 55,000 compounds, 0.97% hits;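 further: potency means the concentration at half of the fitted maximal effect; 0% = DMSO only and -100% = full killing by 100 µM tamoxifen; nearly all actives have a fitted effect of over 50% in size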
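H1299 lung cancer cells, p53-null (H1299-neo) or expressing p53 A138V (H1299-p53A138V), were plated overnight at 37C, then exposed to compounds at up to 46 uM for 24 hr at 39C. Viability was read by ATP-based luminescence.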
SKOV3 invasion: inhibitors of ovarian cancer cell adhesion and invasion in omental model; AID 1963576; Potency, µM (highest dose often 45.8 µM), inactives show at the top dose activity change, negative = inhibition, hits mostly inhibitors; SKOV3ip1-GFP adhesion/invasion on 3D omental model, fluorescence; 46,000 compounds, 0.1% hits;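 further: potency means the concentration at half of the fitted maximal effect; plate controls were DMSO wells for no effect and tomatine positive control wells for full effect; nearly all actives have a fitted effect of over 65% in size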
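Adhesion/invasion was scored as fixed GFP-labeled SKOV3ip1 cell counts (488/509 nm), normalized to DMSO and tomatine controls. Cancer cells in serum-free medium, with four compound doses (0.36-46 umol/L), sat 2 hr at RT then 16 hr at 37 C on a 48 hr fibroblast/mesothelial/ECM culture.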
S16 viability: cytotoxicity in S16 Pmp22-F2sN Schwann cells; S16 Pmp22-F2sN Schwann cells viability, CellTiter-Glo, 24 h; Potency, µM (highest dose often 57.5 µM), without a hit: at the top dose activity change, negative = cytotoxicity, usual class: cytotoxic; 43,000 compounds, 0.48% hits; further: potency means the concentration at half of the fitted maximal effect; on the % scale 0 is the no-effect control and ±100 the full control effect; nearly all actives have a fitted effect of over 65% in size
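S16 Pmp22-F2sN Schwann cells (500-1,000/well) in phenol-red-free DMEM with 10% FBS received 23 nL compound by pin tool for 24 h at 37 °C. Viability was then read as CellTiter-Glo luminescence after 15 min at room temperature.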
NLuc sat counter: inhibits NanoLuc at saturating substrate, PMP22 counter-screen; shares compounds with PMP22 txn; 690 compounds, 4% hits; Secreted NLuc enzyme (filtered S16 cell medium), Nano-Glo luminescence; Potency, µM (titrated, usually from 57.5 µM), for inactives: top-dose activity change, negative = inhibition, usual class: inhibitors; further: potency means the concentration at half of the fitted maximal effect; on the % scale 0 is the no-effect control and ±100 the full control effect
NLuc Km ctr: counter-screen for PMP22 expression modulators: NanoLuc inhibition at Km; shares compounds with PMP22 txn; secreted NLuc enzyme, coelenterazine luminescence, Km conditions; Potency, µM (doses to about 57.5 µM), for inactives: at the top dose activity change, negative = inhibition, usual class: inhibitors; 690 compounds, 5% hits; AID 1508639; further: potency means the concentration at half of the fitted maximal effect; on the % scale 0 is the no-effect control and ±100 the full control effect
FLuc counter: counter-screen for PMP22 expression modulators: firefly luciferase inhibition | shares compounds with PMP22 txn | purified P. pyralis FLuc, luminescence, 10 min | Potency, µM (doses to about 57.5 µM), without a hit: top-dose activity, negative = inhibition, most hits filed as inhibitors | 690 tested, under 10 active; further: % of control where 0% means no effect
Target sequence (P08659 whole entry, looked up): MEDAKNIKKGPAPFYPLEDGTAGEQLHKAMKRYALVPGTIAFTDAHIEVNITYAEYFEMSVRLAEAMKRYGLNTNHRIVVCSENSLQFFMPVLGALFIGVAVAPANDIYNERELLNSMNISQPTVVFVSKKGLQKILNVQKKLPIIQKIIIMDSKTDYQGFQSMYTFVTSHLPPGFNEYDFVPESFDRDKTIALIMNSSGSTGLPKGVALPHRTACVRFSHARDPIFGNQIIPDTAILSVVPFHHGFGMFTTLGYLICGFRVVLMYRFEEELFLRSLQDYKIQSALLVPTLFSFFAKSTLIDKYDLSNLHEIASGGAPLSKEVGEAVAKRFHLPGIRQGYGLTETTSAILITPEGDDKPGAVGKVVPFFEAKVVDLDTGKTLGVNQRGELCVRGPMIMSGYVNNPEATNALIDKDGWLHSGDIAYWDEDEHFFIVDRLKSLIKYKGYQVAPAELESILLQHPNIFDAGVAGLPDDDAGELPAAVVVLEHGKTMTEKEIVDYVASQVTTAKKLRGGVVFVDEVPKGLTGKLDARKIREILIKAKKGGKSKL
S16 F2sN tox cnf: confirmation of cytotoxicity in S16 Pmp22-F2sN Schwann cells (luciferase reporters placed in the Pmp22 gene). S16 Schwann cells viability, CellTiter-Glo ATP luminescence, 24 h. shares compounds with PMP22 txn. Potency, µM (top dose mostly 57.5 µM), for the others: at the top dose activity change, negative = viability loss, actives largely listed as cytotoxic. AID 1508641. 690 compounds, 7% hits; further: potency means the concentration at half of the fitted maximal effect; on the % scale 0 is the no-effect control and ±100 the full control effect
PMP22 txn conf: confirmation of modulators of PMP22 gene transcription in S16 cells. S16 Schwann cells Pmp22-F2sN, dual luciferase, 24 h. Potency, µM (doses to about 57.5 µM), for inactives: at the highest dose activity change, negative = inhibition, most hits filed as inhibitors. shares compounds with PMP22 txn. 690 compounds, 22% hits. AID 1508646; active means clear falling dose curves in both reporters; inconclusive means both reporters move, but less clearly or upward; inactive means either reporter flat; the % is the FLuc reporter signal; further: potency means the concentration at half of the fitted maximal effect
* = called active by the depositor; i = inactive; ? = inconclusive; . = no result shown; [ ] = dose if it differs, or a comment. Unless noted, the call rests on the fitted dose curve; in most records, active means well fitted curve in the direction sought with a large enough effect; inconclusive means small, poorly fitted or top-dose-only effect, or another doubt; inactive means no such curve, though single readings can be large; an effect the other way counts as inactive or inconclusive.

SMILES | PMP22 txn | pS6 MEF inh | p53null 32C kill | p53null 39C kill | SKOV3 invasion | S16 viability | NLuc sat counter | NLuc Km ctr | FLuc counter | S16 F2sN tox cnf | PMP22 txn conf
Cc1ccc(Nc2c3c(nc4ccccc24)CCC3)cc1F | 16µM* | -4% | 10% | ? | -22% | -15% | -11% | ? | 5% | -27% | ?
O=C(CSc1nc2cc(C(=O)NC3CCCC3)ccc2c(=O)n1CC1CCCO1)c1cccc(Cl)c1 (centres undefined) | 14µM* | 0% | 7% | 0% | i | 28µM* | -19% | -5% | -6% | -7% | ?
Cn1nnnc1SCCNCc1ccc(OCc2ccccc2Cl)cc1 | -46% | -9% | ? | -14% | -11% | -22% | . | . | . | . | .
Fc1ccc(N2CCN(c3ncnc4c3nc3n4CCCCC3)CC2)cc1 | ? | 4% | -5% | -9% | i | 1% | . | . | . | . | .
Cc1cccc(C=NNc2cc(N3CCOCC3)nc(OCCc3ccccn3)n2)c1 | . | . | . | . | -31% | . | . | . | . | . | .
Cc1cc(Nc2cccc(C(F)(F)F)c2)nc2ccc(NC(=O)c3cncc(Br)c3)cc12 | ? | -28% | -3% | -20% | i | ? | . | . | . | . | .
Cc1c(C(=O)OC2CCCCC2)[nH]c2c1C(=O)CC(c1ccccc1)C2 (centres undefined) | 13µM* | -18% | -13% | -10% | -6% | 3% | -4% | 1% | 0% | -10% | ?
COc1cc(NS(=O)(=O)c2cc(Br)cc3c2N(C(=O)C2CC2)CC3)cc(OC)c1 | 3.6µM* | ? | 7.9µM* | ? | 0% | -19% | 14µM* | ? | 0% | ? | 18µM*
COc1cc(NS(=O)(=O)c2ccc3[nH]c4c(c3c2)CCCC4)cc(OC)c1OC | 12µM* | ? | -2% | ? | i | -7% | -10% | ? | -2% | -19% | ?
CCOC(=O)c1ccc(N2C(=O)c3n[nH]c(C)c3C2c2ccc(CC)cc2)cc1 (centres undefined) | 0% | 7% | 8% | 10% | i | 25% | . | . | . | . | .
Cc1cccc(-c2nnn3c2nc(NCCc2ccc(S(N)(=O)=O)cc2)c2ccccc23)c1 | -31% | -1% | ? | -23% | i | 15% | . | . | . | . | .
CCOc1ccccc1N=Nc1c(C)[nH]n(-c2nc(-c3ccccc3)cs2)c1=O | . | . | . | . | -4% | . | . | . | . | . | .
Cc1c(CN2CCN(C(=O)C(C)C)CC2)sc2c(N3CCOCC3)nc(-c3cnc(N)nc3)nc12 | . | . | . | . | 19% | . | . | . | . | . | .
O=C1C2=C(Nc3ccccc3SC2c2ccc(Cl)c(Cl)c2)c2ccccc21 (centres undefined) | ? | -8% | 37% | 42% | -25% | ? | . | . | . | . | .
Cc1cccc(-c2nnn3c2nc(NCc2ccc4c(c2)OCO4)c2ccccc23)c1 | 17µM* | -11% | -4% | ? | 64% | 0% | -12% | -20% | -10% | -23% | 15µM*
CCOC(=O)/C(C#N)=C/c1ccc(-c2ccc(Br)cc2)o1 | . | -4% | -10% | -11% | i | . | . | . | . | . | .
COc1ccccc1NC(=O)Cn1nnc(C(=O)NCc2cccs2)c1N | 1.2µM* | -12% | 27% | 12% | -6% | -9% | -4% | -1% | -1% | 6% | ?
Cc1ccc(C)c(NC(=O)Cn2c(=O)n(Cc3ccco3)c(=O)c3ccc(C(=O)NC4CCCC4)cc32)c1 | ? | ? | 13% | 6% | -2% | 2% | . | . | . | . | .
Cc1ccc(OC(C)C(=O)NCC2(N3CCOCC3)CCCCC2)cc1C (centres undefined) | ? | ? | -7% | -9% | i | -15% | . | . | . | . | .
O=C(Cc1ccc(Cl)cc1)Nc1ccc2nn(-c3ccccc3)nc2c1 | ? | -5% | -3% | -3% | 3% | 20% | . | . | . | . | .
CCn1c(CN2CCCCC2)nc2cc(NC(=O)COc3ccccc3C(C)(C)C)ccc21 | 14µM* | -1% | 0% | -2% | -22% | 2% | -11% | 2% | 1% | 1% | ?
Cc1nnc(N2CCCC(C(=O)Nc3ccccc3C(F)(F)F)C2)c2nn(-c3ccccc3)c(C)c12 (centres undefined) | 13µM* | -8% | -2% | -3% | ? | 28µM* | -19% | -2% | 4% | ? | ?
COc1ccc(NC(=O)Cn2c(=O)n(-c3cccc(C)c3)c(=O)c3c2c2cc(C)ccc2n3C)cc1Cl | 15µM* | -3% | -7% | -4% | 0% | 11% | -2% | 2% | 2% | 0% | ?
N#CNC(=NCCCCCCOc1ccc(Cl)cc1)Nc1ccncc1 | . | . | . | . | -9% | . | . | . | . | . | .
CCOC(=O)c1cccc(NC(=O)c2cc3cc4cc(OC)ccc4nc3s2)c1 | ? | -1% | -4% | 7% | 17% | 9% | . | . | . | . | .
COc1ccccc1Nc1nn2c(=O)c3ccc(C(=O)NCCC4=CCCCC4)cc3nc2s1 | 3µM* | ? | ? | 4µM* | 13% | ? | ? | ? | ? | 6.9µM* | 5.8µM*
